Results as given in PubChem BioAssay (NCATS).
Several values for one entry are separate records, joined by “and”; a condition that tells them apart may be missing. Identical values can stand only once. Results filed as inconclusive are left out. Where a call stands in place of a potency, no number is given. Unmarked numbers belong to inactive results. Activity calls are given as the source filed them. Unless noted, the call rests on the fitted dose curve; in most records, active means well fitted curve in the direction sought with a large enough effect; inconclusive means small, poorly fitted or top-dose-only effect, or another doubt; inactive means no such curve, though single readings can be large; an effect the other way counts as inactive or inconclusive.

Key:
[1] = molecular target: Cellular tumor antigen p53 (Homo sapiens) (UniProt P04637); assay: Primary qHTS for small molecule compounds that upregulate eGFP-tagged delta133p53alpha (in N-terminal) cells. (AID 2060322); conditions: NCI-H358 eGFP-delta133p53alpha fluorescence, 24 h; activation: stronger effect = higher value; further: nearly all actives have a fitted effect of over 75% in size; further: potency means the concentration at half of the fitted maximal effect
Outline: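 NCI-H358 cells pre-induced 24 h with 10 ng/ml doxycycline to express N-terminal eGFP-delta133p53alpha, then dosed 24 h at 37C without doxycycline; fixed, Hoechst-stained, GFP intensity by laser scanning cytometry, normalized to DMSO (0%) and 57.5 uM 5-azacytidine (100%).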

[2] = molecular target: Aldehyde dehydrogenase, mitochondrial (Homo sapiens) (UniProt P05091); assay: qHTS for Inhibitors of the Aldehyde Dehydrogenase Family (ALDH2) Confirmatory screens (AID 2061303; active means well fitted inhibition curve with a large enough effect; title and protocol of this record describe different tests; further: nearly all actives have a fitted effect of over 45% in size; further: potency means the concentration at half of the fitted maximal effect); conditions: ALDH inhibition qHTS; series mostly up to 45.4 µM
[3] = molecular target: Aldehyde dehydrogenase, mitochondrial (Homo sapiens) (UniProt P05091); assay: qHTS for Inhibitors of the Aldehyde Dehydrogenase Family (ALDH2) Primary screen (AID 2061308); conditions: ALDH2 enzyme inhibition qHTS, 1536-well; series mostly up to 56 µM; further: nearly all actives have a fitted effect of over 55% in size; further: potency means the concentration at half of the fitted maximal effect
[4] = molecular target: Retinal dehydrogenase 2 (Homo sapiens) (UniProt O94788); assay: qHTS for Inhibitors of the Aldehyde Dehydrogenase Family (ALDH1A2) Confirmation screens (AID 2061314); conditions: ALDH1A2 enzyme inhibition qHTS confirmation; series mostly up to 45.9 µM; further: nearly all actives have a fitted effect of over 65% in size; further: potency means the concentration at half of the fitted maximal effect
[5] = molecular target: Retinaldehyde dehydrogenase 3 (Homo sapiens) (UniProt P47895); assay: qHTS for Inhibitors of the Aldehyde Dehydrogenase Family (ALDH1A3) Primary screen (AID 2061315); conditions: ALDH inhibition qHTS; series mostly up to 56 µM
[6] = molecular target: Aldehyde dehydrogenase 1A1 (Homo sapiens) (UniProt P00352); assay: qHTS for Inhibitors of the Aldehyde Dehydrogenase Family (ALDH1A1) Confirmatory screens (AID 2061316); conditions: ALDH inhibition qHTS; series mostly up to 47.3 µM; further: nearly all actives have a fitted effect of over 65% in size; further: potency means the concentration at half of the fitted maximal effect
[7] = molecular target: Retinaldehyde dehydrogenase 3 (Homo sapiens) (UniProt P47895); assay: qHTS for Inhibitors of the Aldehyde Dehydrogenase Family (ALDH1A3) Confirmatory screens (AID 2061311); conditions: ALDH inhibition qHTS; series mostly up to 46 µM; further: nearly all actives have a fitted effect of over 60% in size; further: potency means the concentration at half of the fitted maximal effect
[8] = molecular target: Retinaldehyde dehydrogenase 3 (Homo sapiens) (UniProt P47895); assay: qHTS for Inhibitors of the Aldehyde Dehydrogenase Family (ALDH1A3) Validation screen (AID 2061312); conditions: ALDH1A3 enzyme inhibition qHTS validation, fluorescence; series mostly up to 84.7 µM; further: nearly all actives have a fitted effect of over 45% in size; further: potency means the concentration at half of the fitted maximal effect
[9] = BET inhibitor-based combinations targeting novel dependencies in MECOM-rearranged (r) AML: HNT-34 cell line (AID 2202234); conditions: HNT-34 AML viability, CellTiter-Glo luminescence, 48 h; series mostly up to 46 µM; further: nearly all actives have a fitted effect of over 35% in size
Outline: (§1)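 Normalized to DMSO and empty-well controls, the luminescence data from CellTiter-Glo after 48 hr drug exposure were fitted across 11 concentrations. Reported metrics are area under the dose-response curve and its Z-transformed form.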

[10] = BET inhibitor-based combinations targeting novel dependencies in MECOM-rearranged (r) AML: UCSD-AML1 cell line (AID 2202235); conditions: UCSD-AML1 AML cells viability, CellTiter-Glo, 48 h; series mostly up to 46 µM; further: nearly all actives have a fitted effect of over 40% in size
Outline: as §1

[11] = BET inhibitor-based combinations targeting novel dependencies in MECOM-rearranged (r) AML: SET-2 cell line (AID 2202231); conditions: SET-2 AML cells viability, CellTiter-Glo luminescence, 48 h; viability: stronger effect = lower value, concentration not given here; further: nearly all actives have a fitted effect of over 35% in size
Outline: (§2)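 Here, 11-point titrations of each agent were applied to 500 seeded cells and incubated 48 hr; CellTiter-Glo signal, scaled against DMSO and empty wells, was integrated as AUC, then Z-scored within the individual line.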

[12] = BET inhibitor-based combinations targeting novel dependencies in MECOM-rearranged (r) AML: OCI-AML3 cell line (AID 2202232); conditions: CellTiter-Glo luminescence, 48 h; Potency: OCI-AML3 viability; series mostly up to 46 µM; further: nearly all actives have a fitted effect of over 35% in size
Outline: as §2

[13] = BET inhibitor-based combinations targeting novel dependencies in MECOM-rearranged (r) AML: MV-4-11 cell line (AID 2202233); conditions: MV-4-11 AML viability, CellTiter-Glo luminescence, 48 h; series mostly up to 46 µM; further: nearly all actives have a fitted effect of over 45% in size
Outline: as §1

[14] = BET inhibitor-based combinations targeting novel dependencies in MECOM-rearranged (r) AML: AML-191 cell line (AID 2202236; further: nearly all actives have a fitted effect of over 35% in size); conditions: AML-191 viability, CellTiter-Glo luminescence, 48 h; series mostly up to 46 µM
Outline: as §2

[15] = BET inhibitor-based combinations targeting novel dependencies in MECOM-rearranged (r) AML: AML-194 cell line (AID 2202237; further: nearly all actives have a fitted effect of over 40% in size); conditions: AML-194 (MECOM-r AML) viability, CellTiter-Glo, 48 h; series mostly up to 46 µM
Outline: as §2

Sequence of Cellular tumor antigen p53 (Homo sapiens) (P04637 whole entry, looked up): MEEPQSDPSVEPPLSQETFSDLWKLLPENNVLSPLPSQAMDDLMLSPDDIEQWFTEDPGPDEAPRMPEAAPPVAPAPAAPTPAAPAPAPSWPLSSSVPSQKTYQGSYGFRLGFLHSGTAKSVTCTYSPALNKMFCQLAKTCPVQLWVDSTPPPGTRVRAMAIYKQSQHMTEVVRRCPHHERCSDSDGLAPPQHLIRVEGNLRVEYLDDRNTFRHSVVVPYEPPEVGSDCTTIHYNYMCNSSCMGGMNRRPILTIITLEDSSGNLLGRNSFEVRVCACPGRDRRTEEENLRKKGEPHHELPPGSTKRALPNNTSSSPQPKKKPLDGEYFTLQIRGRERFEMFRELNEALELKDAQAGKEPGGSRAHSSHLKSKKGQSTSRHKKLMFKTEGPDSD

In the case of `CC1(C)O[C@@]2(C)CC[C@@H]1C[C@@H]2OC1OC(CO)C(O)C(O)C1O` (stereo partly specified), the activation [1] was -6.11%, the Potency [2] was “inactive” and the Potency [3] was “inactive”. For the same compound, the Potency [4] was “inactive”, the Potency [5] was “inactive” and the Potency [6] was “inactive”.
With `CC(C)=C1CC2C(CCC2(C)O)C(C)(O)CC1=O` (stereo unspecified) the activation [1] was 1.79%, the Potency [2] was “inactive” and the Potency [3] was “inactive”. The Potency [4] was “inactive” and the Potency [5] was “inactive”.
For `OC/C=C/C=C/[C@H]1Cc2cc(O)cc(O)c2O1`, the activation [1] was 0.893%, the Potency [2] was “inactive” and the Potency [3] was “inactive”. The Potency [4] was “inactive”.
For `O=C1NC(=O)C(c2cn(-c3ccccc3)nc2-c2ccc(F)cc2)N1` (stereo unspecified), the activation [1] was 4.33%, the Potency [2] was “inactive” and the Potency [3] was “inactive”. For the same compound, the Potency [7] was “inactive”, the Potency [4] was “inactive” and the Potency [5] was “inactive”. For the same compound, the Potency [6] was “inactive”.
With `Clc1ncoc1-c1c[nH]c2ccccc12` the activation [1] was 11.5%, the Potency [2] was “inactive” and the Potency [3] was “inactive”. For the same compound, the Potency [7] was “inactive”, the Potency [4] was “inactive” and the Potency [5] was “inactive”.
In the case of `O=C(OC1C=C(CO)C2C(OC3OC(CO)C(O)C(O)C3O)OC=CC12O)c1ccc(O)cc1` (stereo unspecified), the activation [1] was 12.2%, the Potency [2] was “inactive” and the Potency [3] was “inactive”. The Potency [4] was “inactive”.
For `CC(CC(C)O[C@@H]1O[C@H](CO)[C@@H](O)[C@H](O)[C@H]1O)OC(=O)/C=C/c1ccc(O)cc1` (stereo partly specified), the activation [1] was 3.82%, the Potency [2] was “inactive” and the Potency [3] was “inactive”. The Potency [4] was “inactive” and the Potency [5] was “inactive”.
In the case of `O=c1nc(-c2ccccn2)sc2ccccc12`, the activation [1] was -10.5%, the Potency [2] was “inactive” and the Potency [3] was 15.8 µM (active). For the same compound, the Potency [8] was 2.82 µM (active), the Potency [4] was “inactive” and the Potency [5] was “inactive”. The Potency [6] was 1.13 µM (active).
In the case of `Cc1ccccc1C#Cc1ccc(CCC(=O)O)cc1`, the activation [1] was 4.3%, the Potency [2] was “inactive” and the Potency [3] was “inactive”. The Potency [7] was 10.1 µM (active), the Potency [8] was “inactive” and the Potency [4] was “inactive”. For the same compound, the Potency [6] was “inactive”.
For `OC[C@@]1(O)CO[C@@H](OC[C@H]2O[C@@H](Oc3c[nH]c4ccccc34)[C@H](O)[C@@H](O)[C@@H]2O)[C@@H]1O`, the activation [1] was -5.34%, the Potency [2] was “inactive” and the Potency [3] was “inactive”. The Potency [5] was “inactive” and the Potency [6] was “inactive”.
In the case of `COc1cc(C2Oc3c(OC)cc(CCCO[C@@H]4O[C@H](CO)[C@@H](O)[C@H](O)[C@H]4O)cc3C2CO)ccc1O` (stereo partly specified), the activation [1] was -6.25%, the Potency [2] was “inactive” and the Potency [3] was “inactive”. The Potency [4] was “inactive”, the Potency [5] was “inactive” and the Potency [6] was “inactive”.
With `C=C[C@H]1[C@H](O[C@@H]2O[C@H](CO)[C@@H](O)[C@H](O)[C@H]2O)OC=C(C(=O)OC)[C@H]1CCOC(=O)c1cc(O)c(O)c(O)c1` the activation [1] was 0%, the Potency [2] was “inactive” and the Potency [3] was “inactive”. For the same compound, the Potency [7] was 6.18 µM (active), the Potency [4] was “inactive” and the Potency [6] was “inactive”.
With `Cn1cc(Nc2cnccc2C(=O)O)c2cccnc21` the activation [1] was 4.33%, the Potency [2] was “inactive” and the Potency [3] was “inactive”. The Potency [7] was “inactive”, the Potency [4] was “inactive” and the Potency [5] was “inactive”.
In the case of `COc1cccc(-c2ccc(NC(=O)C3=C(C(=O)O)CCC3)c(F)c2)c1`, the activation [1] was -4.2% and -13.4%, the Potency [2] was “inactive” and the Potency [3] was “inactive”. The Potency [6] was 12.7 µM (active), the Potency [9] was “inactive” and the Potency [10] was “inactive”.
For `Cc1ccc(CN2CCNCC2)cc1NC(=O)CNc1ccc(F)c(F)c1`, the activation [1] was -12.8% and -5.25%, the Potency [2] was “inactive” and the Potency [3] was “inactive”. For the same compound, the Potency [7] was “inactive”, the Potency [5] was “inactive” and the Potency [6] was 12.7 µM (active). For the same compound, the viability [11] was 115%, the Potency [12] was “inactive” and the Potency [13] was “inactive”. For the same compound, the Potency [9] was “inactive”, the Potency [10] was “inactive” and the Potency [14] was “inactive”. The Potency [15] was “inactive”.
In the case of `COc1cc([C@H]2c3cc(O)c(OC)cc3C[C@@H](CO[C@@H]3O[C@H](CO)[C@@H](O)[C@H](O)[C@H]3O)[C@@H]2CO)ccc1O`, the activation [1] was 9.82%, the Potency [2] was “inactive” and the Potency [3] was “inactive”. For the same compound, the Potency [4] was “inactive”.
With `Cc1ccc(NC(=O)N2CCN(c3nc(N)nc4sc(-c5cccnc5)nc34)CC2)cc1` the activation [1] was 26.7%, the Potency [2] was 0.0355 µM (active) and the Potency [7] was 2.52 µM (active). The Potency [8] was 2.82 µM (active), the Potency [4] was 14.1 µM (active) and the Potency [6] was 28.3 µM (active).
In the case of `CC1(C)CCC2(C(=O)OC3OC(CO)C(O)C(O)C3O)CCC3(C)C(=CCC4C5(C)CCC(O)C(C)(C(=O)O)C5CCC43C)C2C1O` (stereo unspecified), the activation [1] was 3.57%, the Potency [2] was “inactive” and the Potency [3] was “inactive”. For the same compound, the Potency [7] was “inactive”, the Potency [4] was “inactive” and the Potency [5] was “inactive”. For the same compound, the Potency [6] was “inactive”.
For `CC1=CC(=O)C(=C(C)C)CC2C(C)(O)CCC12O` (stereo unspecified), the activation [1] was -8.93%, the Potency [2] was “inactive” and the Potency [3] was “inactive”. For the same compound, the Potency [4] was “inactive”, the Potency [5] was “inactive” and the Potency [6] was “inactive”.
In the case of `CCOC(=O)C1=C(N)Oc2ccc(Cl)cc2C1C(C#N)C(=O)OCC` (stereo unspecified), the Potency [1] was 23.9 µM (active), the Potency [2] was “inactive” and the Potency [3] was “inactive”. For the same compound, the Potency [7] was 12.7 µM (active), the Potency [8] was “inactive” and the Potency [5] was “inactive”. The Potency [6] was “inactive”.
For `Cc1[nH]c(/C=C2\C(=O)Nc3cc(-c4ccccc4)ccc32)c(C)c1CCC(=O)O`, the activation [1] was -26.3%, the Potency [2] was “inactive” and the Potency [3] was “inactive”. The Potency [8] was “inactive”, the Potency [5] was “inactive” and the Potency [6] was “inactive”.
With `CCOC(=O)C1=C(N)Oc2ccc(Br)cc2C1C(C#N)C(=O)OCC` (stereo unspecified) the Potency [1] was 30.1 µM (active), the Potency [2] was “inactive” and the Potency [3] was “inactive”. For the same compound, the Potency [7] was 11.3 µM (active), the Potency [8] was “inactive” and the Potency [5] was “inactive”. The viability [11] was 112%, the Potency [12] was “inactive” and the Potency [13] was “inactive”. The Potency [10] was “inactive”, the Potency [14] was “inactive” and the Potency [15] was “inactive”.
